Rows were chosen to be rich in hits. Some 8.3% of all compounds tested hit in one or more screens of this group.
RORg inh = qHTS for inhibitors of ROR gamma transcriptional activity; Nuclear receptor ROR-gamma (Mus musculus), P51450; Drosophila S2 Gal4-RORgamma UAS-luciferase reporter, 20 h; Potency, µM (highest dose often 53.6 µM), without a hit: top-dose activity change, negative = inhibition, most hits filed as inhibitors; actives 5.4% (n = 310,000); further: potency means the concentration at half of the fitted maximal effect; on the % scale 0 is the no-effect control and ±100 the full control effect; nearly all actives have a fitted effect of over 60% in size
Target sequence (P51450 whole entry, looked up, the tested form may be a part): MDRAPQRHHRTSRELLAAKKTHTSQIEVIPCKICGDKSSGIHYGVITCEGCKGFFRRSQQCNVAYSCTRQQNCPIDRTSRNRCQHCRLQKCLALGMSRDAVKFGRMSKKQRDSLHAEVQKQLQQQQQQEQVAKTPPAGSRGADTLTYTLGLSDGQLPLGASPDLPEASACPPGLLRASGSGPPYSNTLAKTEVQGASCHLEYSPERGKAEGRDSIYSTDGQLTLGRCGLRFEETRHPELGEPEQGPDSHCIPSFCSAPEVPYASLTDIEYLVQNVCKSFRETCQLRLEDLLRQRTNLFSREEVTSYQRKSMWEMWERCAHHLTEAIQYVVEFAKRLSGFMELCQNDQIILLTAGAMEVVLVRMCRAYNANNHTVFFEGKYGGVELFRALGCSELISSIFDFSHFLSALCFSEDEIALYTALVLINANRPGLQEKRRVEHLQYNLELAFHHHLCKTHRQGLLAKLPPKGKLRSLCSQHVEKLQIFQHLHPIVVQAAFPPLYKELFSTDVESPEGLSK
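Compounds are pin-transferred onto Drosophila Schneider cells expressing a copper-inducible Gal4–ROR gamma transactivation domain fusion. After 1 hr, copper sulfate is added to 700 uM final; luciferase is read 20 hr later.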
Chronic BCR inh = qHTS Assay to Find Inhibitors of Chronic Active B-Cell Receptor Signaling; actives 0.05% (n = 340,000); ABC-DLBCL IkBa-CBG/CBR reporter, luminescence ratio, 4 h; Potency, µM (series often up to 46.1 µM), inactives show at the top dose activity change, negative = inhibition, most hits filed as inhibitors; active means well fitted inhibition curve with a large enough effect in the signal ratio, with a control signal flat, not every such curve was filed as active; inconclusive means small, poorly fitted or top-dose-only effect, or effect the other way, or a change in a side signal; the % refers to the signal ratio;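 further: potency means the concentration at half of the fitted maximal effect; plate controls were basal doxycycline-induced cells for no effect and cells given 10 µM MG132 for full effect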
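Cell line TMD8 (human ABC DLBCL), stably expressing tet-inducible CBG68-IkBa fusion and CBR; IMDM/0.5% FBS; cpd up to 46 uM; dox induction, 4 h, 37C/5% CO2; dual luminescence; green/red ratio; MG132 control.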
SW480 rerep = A quantitative high throughput screen for small molecules that induce DNA re-replication in SW480 colon adenocarcinoma cells; SW480 DNA re-replication, Hoechst DNA content imaging, 48 h; Potency, µM (highest dose often 46.1 µM), for the others: at the top dose re-replication activation, actives largely listed as activators; actives 1.8% (n = 340,000); AID 624297, 2012; further: potency means the concentration at half of the fitted maximal effect; % of control where 0% means no effect; nearly all actives have a fitted effect of over 55% in size
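250 cells/well; 23 nL cpd via pin tool; 48 hr, 37 C, 5% CO2; Hoechst 40 min; imager read of total nuclear intensity, ex 405/em 500-530 nm.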
VP16 counter = VP16 counterscreen qHTS for inhibitors of ROR gamma transcriptional activity; actives 3.5% (n = 310,000); Drosophila S2 Gal4-VP16 UAS-luciferase, luminescence, 20 h; AID 2546, 2010; Potency, µM (highest dose often 53.6 µM), inactives show top-dose activity, negative = inhibition, usual class: inhibitors;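 further: Gal4-VP16 expression switched on by copper sulfate through the metallothionein promoter; potency means the concentration at half of the fitted maximal effect; on the % scale 0 is the no-effect control and ±100 the full control effect; nearly all actives have a fitted effect of over 50% in size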
MCF10A rerep = A quantitative high throughput screen for small molecules that induce DNA re-replication in MCF 10a normal breast cells | AID 624296, 2012 | Potency, µM (top dose mostly 46.1 µM), inactives show top-dose activity, positive = re-replication, hits mostly activators | MCF 10A DNA re-replication, Hoechst nuclear intensity, 48 h | actives 2.9% (n = 350,000); further: potency means the concentration at half of the fitted maximal effect; % of control where 0% means no effect; nearly all actives have a fitted effect of over 50% in size
Giardia killer = Small Molecules that selectively kill Giardia lamblia: qHTS | Giardia lamblia trophozoite viability | activity change, % at 7.66 µM, hits read low | actives 0.15% (n = 340,000); in the data active means activity change below about -80%; inconclusive means between about -30% and that limit;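 further: parasites exposed to compound for two days anaerobically before the ATP read; on the % scale 0 is the no-effect control and ±100 the full control effect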
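Each well holds 100 Giardia trophozoites and compound. After two days (48 hrs) at 37 deg C in anaerobic conditions, ATP is quantified by luminescence.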
* marks the source's active call; other numbers are inactive results; ? = inconclusive; / = no result shown; [ ] = dose if it differs, or a comment. Unless noted, the call rests on the fitted dose curve; in most records, active means well fitted curve in the direction sought with a large enough effect; inconclusive means small, poorly fitted or top-dose-only effect, or another doubt; inactive means no such curve, though single readings can be large; an effect the other way counts as inactive or inconclusive.

SMILES	RORg inh	Chronic BCR inh	SW480 rerep	VP16 counter	MCF10A rerep	Giardia killer
COc1cc(C(=O)OCCCOC(=O)c2cc(OC)c(OC)c(OC)c2)cc(OC)c1OC	-13%	1%	4%	1%	-14%	-3
N#C/C(=C\c1ccc(O)cc1)C(=O)NCC1CCCO1 (stereo not drawn)	/	-2%	/	/	/	/
CCC(CC)c1nnc(NC(=O)[C@@H](NC(=O)c2cccc(C)c2)C(C)C)s1	20µM*	?	1%	16µM*	4%	37
COC(=O)c1ccccc1NC(=O)COC(=O)C1CCCCC1	-13%	?	-7%	-9%	-2%	-12
CCC1(C)NC(c2ccc3c(c2)OCO3)=CC(c2ccccc2O)N1 (stereo not drawn)	/	/	/	/	/	-29
O=C(CCS(=O)(=O)c1ccc(Cl)cc1)NCCN1C(=O)S/C(=C\c2ccccc2F)C1=O	?	3%	3%	?	19%	5
Cc1ccc(NC(=O)/C(C#N)=C(\N)C(Cl)(Cl)Cl)nc1	-32%	?	8%	-5%	18µM*	0
CCOC(=O)c1c(C)n(C)c2ccc(OCC(O)CNC(CC)CO)cc12 (stereo not drawn)	-13%	-9%	-5%	-2%	-1%	6
COc1ccc(C(=O)NC(C(=O)NCc2ccccc2OC)C(C)C)cc1 (stereo not drawn)	0%	7%	-44%	0%	0.92µM*	-7
S=c1[nH]nc(Nc2cccc(Cl)c2)s1	-38%	?	-3%	-9%	1%	-18
CC(=O)OCC1OC(c2cc(C)cc(C)c2)C=CC1OC(C)=O (stereo not drawn)	3%[10 µM]	/	/	-7%[10 µM]	/	/
CC(C)c1ccc(NC2CCCN(C(=O)c3ccc(N4CCOCC4)cc3)C2)cc1 (stereo not drawn)	36%	-2%	-1%	-10%	13%	-8
O=C(CCS(=O)(=O)Cc1ccccc1)Nc1nncs1	-25%	-8%	21µM*	-9%	?	18
O=[N+]([O-])c1ccc(N/N=C/c2cn(Cc3ccc(F)cc3)c3ccccc23)nc1	?	3%	-1%	6.3µM*	28%	10
O=c1c2ccccc2[nH]c(=S)n1Cc1ccccc1Cl	3.5µM*	-2%	-3%	5µM*	13%	6
COC(=O)c1cc(Cl)c(NC(=O)/C=C/c2ccc(Cl)cc2Cl)cc1OC	7%	1%	1%	-15%[0.365 µM]	2.1µM*	-3
C=CCNc1nc(N)c([N+](=O)[O-])c(Nc2ccccc2OC)n1	-17%	-1%	0%	0%	12%	-18
N/C(=N\O)c1cn(Cc2ccccc2Cl)c2ccccc12	8%	-4%	-6%	-5%	27%	1
COc1ccc(NC(=S)NC(=O)c2ccc(Br)o2)cc1	1µM*	0%	1%	?	-1%	-22
Cc1ncc2c(c1O)COP(=O)(O)OC2	2%	/	/	-3%	/	/
COCc1cc(=O)[nH]c(/N=C(\N)Nc2c(F)cccc2F)n1	-15%	-11%	2%	-1%	?	24
C=CCC1CCCC(=O)N2CCCC12 (stereo not drawn)	0%[96.6 µM]	-1%	-44%	1%[96.6 µM]	-1%	-2
Cc1onc(-c2ccccc2Cl)c1C(=O)Nc1nnc(C2CCCCC2)s1	/	/	/	/	/	5
COc1ccccc1OCCSc1nc2ccccc2n1CC(N)=O	3%	1%	-5%	0%	1%	14
COc1ccc(-n2cc(C#N)c(=O)n(Cc3ccc(F)cc3)c2=O)cc1	23%	?	13µM*	-7%	?	7
SMILES	RORg inh	Chronic BCR inh	SW480 rerep	VP16 counter	MCF10A rerep	Giardia killer
COC(=O)c1cc(COc2ccc3oc(C)c(C(=O)OC)c3c2)c(C)o1	11%	?	18µM*	-3%	15µM*	9
CCOc1ccc(S(=O)(=O)N2CCCCC2)cc1NC(=O)c1c(CC)noc1C	/	8%	-22%	/	-1%	6
Cc1cc(C)c(C)c(S(=O)(=O)Nc2ccccc2C(=O)NCCCN2CCOCC2)c1C	5%	2%	-1%	6%	-1%	19
Nc1nc(NC2CC2)c2ncn([C@H]3C=C[C@@H](CO)C3)c2n1	1%[10 µM]	/	-2%	-16%	2%	/
COc1ccccc1Nc1nc(NCCCN(C)C)nc(N)c1[N+](=O)[O-]	?	?	142%	16µM*	35%	7
COC1=CC(=O)C(C(=O)c2ccccc2)=CC1=O	-30%	/	/	-20%	/	/
Cc1ccc(CSc2nc3ccncc3[nH]2)cc1	7.9µM*	?	-14%	7.9µM*	1%	-90*
CC(=O)OC[C@H]1O[C@@H](CCO/N=C2/[C@H]3O[C@@H]3[C@@H](O)[C@H]3[C@H]2CCn2c(=O)n(-c4ccccc4)c(=O)n23)C=C[C@@H]1OC(C)=O	29%[10 µM]	/	/	-13%[10 µM]	/	/
CCOc1ccc(NC(=S)Nc2ccccc2C2CC2)cc1	2.8µM*	-6%	-4%	11µM*	19%	4
CC1CCC(C(C)C)C(OC(=O)COC(=O)c2cc(O)ccc2N)C1 (stereo not drawn)	-4%	-2%	26µM*	?	23µM*	25
CCN(CC)c1ccc2cc(NC(=O)CCC(=O)O)c(=O)oc2c1	0.79µM*	?	17%	1.3µM*	11%	-25
CCNC(=O)c1ccc(=O)n(Cc2ccc(Cl)cc2Cl)c1	/	/	1%	/	3%	-5
COc1cc(/C=N/NC(=O)c2ccc(CN3C(=O)c4cccc5cccc3c45)cc2)cc(OC)c1O	10%	?	-4%	-6%	9%	-3
COc1cccc(-c2cc(C(=O)N3CCN(C(=O)c4ccco4)CC3)on2)c1	22%	0%	-5%	-13%	1%	-14
CC1CCCC(NC(=O)Cc2ccc(Br)cc2)C1C (stereo not drawn)	-44%	-3%	4%	2%	?	5
COc1ccc(-c2nn(-c3ccccc3)cc2/C=N/NC(=O)c2cccc(S(=O)(=O)Nc3ccccc3OC)c2)cc1	1.3µM*	?	8%	1.3µM*	20%	-21
Cc1sc2nc(Cc3ccccc3)[nH]c(=O)c2c1-c1ccccc1	13%	-1%	-4%	?	2%	-18
Cc1ccc(C(=O)/C=C2\NCC(C)NC2=O)cc1 (stereo not drawn)	8.9µM*	?	1%	10µM*	0%	-2

Screens: PubChem BioAssay, National Center for Advancing Translational Sciences (NCATS)
